From PubChem BioAssay
This is a sample that favours compounds with a hit; in the whole collection about 2.5% have one here.
HTT-AS promoter: activates huntingtin-antisense promoter activity. HEK293 HTT-AS promoter firefly luciferase reporter, 24 h; response scale: percent change from vehicle, -100% = no light. Potency, µM (top dose mostly 57.5 µM), without a hit: at the top dose activity change, positive = activation, usual class: activators. 48,000 compounds, 0.24% hits. AID 1508624; also: potency is read from the fitted curve at half-maximal effect; nearly all actives have a fitted effect of over 55% in size
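Quantitative HTS used concentration series of up to 57.5 uM final on HEK293 luciferase reporter cells, 24 h at 37 degrees C. Readout was Dual-Glo firefly luminescence.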
PTAP-TSG101 blk: TSG101-PTAP interaction inhibition, HIV-1 budding; Q99816; Fluorescence polarization, FITC-PTAP peptide/Tsg101, 20 min; Potency, µM (titrated, usually from 115 µM), most hits filed as inhibitors; 44,000 tested, under 10 active; also: potency is read from the fitted curve at half-maximal effect; 0% is about no effect
Target sequence (Q99816 whole entry, looked up): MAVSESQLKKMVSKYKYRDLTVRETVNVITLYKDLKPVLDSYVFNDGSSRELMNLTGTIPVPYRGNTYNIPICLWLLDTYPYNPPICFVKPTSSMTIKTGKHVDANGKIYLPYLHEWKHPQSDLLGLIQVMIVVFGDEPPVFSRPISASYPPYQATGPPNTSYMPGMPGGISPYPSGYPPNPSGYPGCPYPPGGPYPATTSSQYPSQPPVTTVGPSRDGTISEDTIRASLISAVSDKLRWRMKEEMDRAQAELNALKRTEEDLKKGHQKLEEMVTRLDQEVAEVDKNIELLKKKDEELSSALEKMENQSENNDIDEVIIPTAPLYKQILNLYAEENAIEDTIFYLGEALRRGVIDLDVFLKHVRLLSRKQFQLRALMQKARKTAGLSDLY
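Fluorescence polarization binding of Tsg101 binding domain (10 uM final) to FITC-labeled PTAP-motif peptide (50 nM final) in HEPES pH 7.5/NaCl/Tween 20/EDTA/TCEP buffer; 20 min at r.t. Actives by curve class, <25 µM, efficacy <60% inhibition.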
SKOV3 invasion: inhibitors of ovarian cancer cell adhesion and invasion in omental model. SKOV3ip1-GFP adhesion/invasion on 3D omental model, fluorescence. 46,000 compounds, 0.1% hits. AID 1963576. Potency, µM (series often up to 45.8 µM), for the others: at the top dose activity change, negative = inhibition, usual class: inhibitors;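 also: potency is read from the fitted curve at half-maximal effect; plate controls were DMSO wells for no effect and tomatine positive control wells for full effect; nearly all actives have a fitted effect of over 65% in size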
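qHTS, 4-pt dose (0.36-46 umol/L); SKOV3ip1-GFP, 1,200 cells/well, no FBS; primary omental fibroblast/mesothelial co-culture 48 h pre-grown; 2 h RT + 16 h 37 C; PBS wash, 4% PFA; GFP count 488/509 nm.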
NTMT1 inh: inhibitors of human N-terminal methyltransferase NTMT1; NTMT1 MTase-Glo SAH luminescence, purified enzyme; Potency, µM (series often up to 114 µM), for inactives: at the highest dose activity change, negative = inhibition, actives largely listed as inhibitors; AID 1645870; 59,000 compounds, 2.5% hits;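 also: potency is read from the fitted curve at half-maximal effect; plate controls were DMSO vehicle for no effect and no enzyme for full effect; nearly all actives have a fitted effect of over 65% in size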
HTT promoter inh: inhibits huntingtin promoter activity | HEK293 HTT promoter firefly luciferase reporter, 24 h | Potency, µM (highest dose often 57.5 µM), without a hit: top-dose activity change, negative = inhibition, most hits filed as inhibitors | 48,000 compounds, 0.93% hits; also: potency is read from the fitted curve at half-maximal effect; nearly all actives have a fitted effect of over 50% in size
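Firefly luciferase signal from promoter-reporter HEK293 cells was scaled between vehicle (0%) and zero RLU (-100%). Compounds were tested at final concentrations of up to 57.5 uM over 24 h at 37 degrees C. PTC124 at 50 uM final served as control inhibitor.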
GALK inh: inhibits human galactokinase; AID 1347072; P51570; recombinant GALK, Kinase-Glo ATP luminescence, 1 h; 44,000 tested, under 10 active; Potency, µM (titrated, usually from 57.5 µM), for the others: at the top dose activity, negative = inhibition, usual class: inhibitors;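 also: plate controls were full GALK reaction for no effect and reaction lacking GALK for full effect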
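Human GALK (5 nM) was incubated with 35 uM ATP and 100 uM galactose in 20 mM HEPES pH 8.0 with MgCl2, NaCl, DTT and BSA for 1 h at room temperature. Remaining ATP was measured by Kinase-Glo Plus luminescence.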
CLK4 inh: inhibits human CLK4 kinase in Kinase-Glo confirmation. AID 493204. shares compounds with NTMT1 inh. recombinant Clk4, Kinase-Glo ATP luminescence, 4.5 h. Potency, µM (series often up to 76.9 µM), inactives show at the highest dose activity, negative = inhibition, hits mostly inhibitors. 90 compounds, 90% hits
Sfp qHTS opt: Sfp PPTase inhibition, chemistry optimization; shares compounds with NTMT1 inh; 230 compounds, 78% hits; Potency, µM (doses to about 114 µM), inactives show at the top dose activity change, negative = inhibition, hits mostly inhibitors; AID 540350; purified Sfp PPTase enzyme activity, qHTS
Bsub HM489 growth: B. subtilis HM489 growth inhibition; AID 540353; Potency, µM (doses to about 114 µM), without a hit: at the top dose activity change, negative = inhibition, actives largely listed as inhibitors; 220 compounds, 50% hits; shares compounds with NTMT1 inh; B. subtilis HM489 (acpS-) growth, BacTiter-Glo, 5 h
Sfp PPTase gel: inhibitors of Bacillus subtilis Sfp PPTase, gel-based followup. shares compounds with NTMT1 inh. purified Sfp PPTase, gel-based product detection. Potency, µM (doses to about 250 µM), inactives show top-dose activity change, negative = inhibition, usual class: inhibitors. 220 compounds, 54% hits. AID 540355
Sfp inh SAR2: Sfp phosphopantetheinyl transferase inhibition, SAR round 2; shares compounds with NTMT1 inh; purified Sfp enzyme, PPTase activity, qHTS; Potency, µM (series often up to 57.1 µM), inactives show at the top dose activity change, negative = inhibition, hits mostly inhibitors; AID 602370; 230 compounds, 87% hits
HSD17B4 inh: counter-screen for HPGD inhibitors: human HSD17B4 inhibition. shares compounds with NTMT1 inh. purified HSD17B4, estradiol/NAD+, NADH fluorescence. Potency, µM (series often up to 57.1 µM), inactives show at the highest dose activity change, negative = inhibition, most hits filed as inhibitors. 230 compounds, 10% hits
ALDH1A1 counter: inhibits human ALDH1A1, off-target for HPGD inhibitors | recombinant ALDH1A1, NADH fluorescence, propionaldehyde/NAD+ | Potency, µM (highest dose often 57.1 µM), without a hit: top-dose activity change, negative = inhibition, most hits filed as inhibitors | shares compounds with NTMT1 inh | AID 743195 | 230 compounds, 93% hits
NNMT inh: counter-screen for NTMT1 inhibitors: human NNMT inhibition | shares compounds with NTMT1 inh | NNMT MTase-Glo luminescence, SAH detection | Potency, µM (titrated, usually from 57.1 µM), for the others: at the top dose activity, negative = inhibition, usual class: inhibitors | 120 compounds, 10% hits
Target sequence (P40261 whole entry, looked up): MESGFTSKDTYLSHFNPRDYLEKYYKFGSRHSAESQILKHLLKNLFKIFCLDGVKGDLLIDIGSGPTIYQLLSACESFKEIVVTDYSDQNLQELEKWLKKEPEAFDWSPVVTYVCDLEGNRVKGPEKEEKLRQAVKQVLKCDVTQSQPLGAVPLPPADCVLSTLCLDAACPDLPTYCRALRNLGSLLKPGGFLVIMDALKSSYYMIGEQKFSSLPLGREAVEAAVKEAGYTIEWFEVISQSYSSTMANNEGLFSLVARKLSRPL
* marks the source's active call; other numbers are inactive results; i = inactive; ? = inconclusive; . = no result shown; [ ] = dose if it differs, or a comment. Calls follow the shape of the dose curve; as a rule, active = well fitted curve in the direction sought with a large enough effect; inconclusive = small, poorly fitted or top-dose-only effect, or another doubt; inactive = no such curve, though single readings can be large; an effect the other way counts as inactive or inconclusive.

SMILES | HTT-AS promoter | PTAP-TSG101 blk | SKOV3 invasion | NTMT1 inh | HTT promoter inh | GALK inh | others
Cc1cncc(NC(=S)N2CCN(c3cccc(C(F)(F)F)c3)CC2)c1 | . | . | . | ? | . | . | Sfp qHTS opt=?;Bsub HM489 growth=-13.5%;Sfp PPTase gel=?;Sfp inh SAR2=?;HSD17B4 inh=-29.8%;ALDH1A1 counter=-113.5%
Cn1ccc2cc(-c3ccc4ncnc(NCc5ccc6c(c5)OCO6)c4c3)ccc21 | . | . | . | 9.5% | . | .
CC(=O)O[C@H]1C[C@@H](O)C(C)(C)C2C[C@@H](OC(C)=O)[C@@]3(C)C4=CCC(C(CO)CC(O)C5OC5(C)C)[C@]4(C)CCC3[C@]21C (some centres not stated) | . | . | . | 3.3%[12.6 µM] | . | .
COc1cccc(C(=O)c2c(N)c(-c3nc(-c4ccccc4)cs3)c3ccccn23)c1 | 3.4% | i | -8.7% | 6.1% | -1.1% | 8.1%
CCCCCCCCCCCCCC[N+](C)(C)C | -27.4% | . | . | ? | ? | .
COc1cccc(NC(=S)N2CCN(c3ccc(C(F)(F)F)cc3[N+](=O)[O-])CC2)n1 | . | . | . | ? | . | . | Sfp qHTS opt=?;Bsub HM489 growth=?;Sfp PPTase gel=31.6µM*;Sfp inh SAR2=1.45µM*;HSD17B4 inh=-14.4%;ALDH1A1 counter=1.52µM*
CN(C)c1ccc(C(CNS(=O)(=O)c2ccc(F)cc2)N2CCOCC2)cc1 (configuration not stated) | -22.9% | i | -8.9% | -1.0% | -17.1% | -1.3%
COc1cc(N2CCN(C(C)=O)CC2)ccc1Nc1ncc(Cl)c(Nc2ccc(N3CCN(C(C)=O)CC3)cc2OC)n1 | . | . | . | 20µM* | . | . | NNMT inh=?
CCCCC/C(C=O)=C\c1ccccc1 | 2.7% | . | . | -4.5%[57.5 µM] | 2.7% | .
Cc1ccc(-n2ncc3c(N4CCN(C)CC4)ncnc32)cc1 | -59.9% | i | -2.3% | -1.3% | ? | -0.2%
COc1ccc(OCC(O)Cn2c(=N)n(CCN3CCCCC3)c3ccccc32)cc1 (configuration not stated) | -12.3% | i | ? | -6.9% | -15.9% | ?
COc1cccc(NC(=S)N2CCN(c3cccc(C(F)(F)F)n3)CC2)n1 | . | . | . | ? | . | . | Sfp qHTS opt=?;Bsub HM489 growth=?;Sfp PPTase gel=4.5%;Sfp inh SAR2=?;HSD17B4 inh=-4.8%;ALDH1A1 counter=4.82µM*
O=C1N(CC2CCCCN2)CCN1c1ccccc1 (configuration not stated) | . | . | . | 3.6%[57.5 µM] | . | .
Cc1ccc(CN(C)c2ncnc3ccc(-c4ccc(CO)n4C)cc23)o1 | . | . | . | . | . | . | CLK4 inh=23.2µM*
COc1ccc(C(=O)NCC(c2cccnc2)N2CCN(c3ccccc3)CC2)cc1 (configuration not stated) | -23.7% | i | 7.2% | -2.6% | ? | 1.5%
COc1ccccc1NC(=O)c1c(NC(=O)c2cccs2)sc2c1CCC(C(C)(C)C)C2 (configuration not stated) | 7.9%[11.5 µM] | i | 11.3% | 21.5% | -11.4%[11.5 µM] | -2.7%
COc1ccc(NC(=S)N2CCN(c3cccc(C(F)(F)F)c3)CC2)nc1 | . | . | . | ? | . | . | Sfp qHTS opt=?;Bsub HM489 growth=6.8%;Sfp PPTase gel=-63.7%;Sfp inh SAR2=?;HSD17B4 inh=-14.6%;ALDH1A1 counter=3.41µM*
Cc1ccc(-c2ccc(CNc3nc(-c4ccccc4C(C)C)ncc3F)cc2)cn1 | . | . | . | 11.2% | . | .
C[C@@H]1O[C@@H](O[C@H]2[C@H](OC(=O)[C@]34CCC(C)(C)C[C@H]3C3=CCC5[C@@]6(C)C[C@@H](O)[C@@H](O)[C@@](C)(CO)C6[C@H](O)C[C@@]5(C)[C@]3(C)CC4)OC[C@H](O)[C@@H]2O)[C@H](O)[C@H](O)[C@H]1O[C@@H]1OC[C@@H](O)[C@H](O[C@H]2O[C@H](C)[C@@H](O)[C@H](O)[C@@H]2O)[C@H]1O (some centres not stated) | . | . | . | -15.2%[12.6 µM] | . | .
COc1c(C)c(C(=O)c2ccc(N)c(C(=O)O)c2)n2ccccc12 | . | . | . | -11.8%[57.5 µM] | . | . | NNMT inh=-12.5%
C/C=C/C1=CC2=C(CO1)C(=O)C(C)(O)C(OC(=O)c1c(C)cc(OC)cc1O)C2 (configuration not stated) | . | . | . | -9.3%[29.8 µM] | . | .
CS(=O)(=O)CCNCc1ccc(-c2ccc3ncnc(Nc4ccc(OCc5cccc(F)c5)c(Cl)c4)c3c2)o1 | -21.9% | . | -25.3% | 9.4% | ? | . | CLK4 inh=-10.4%
